Test results from PubChem BioAssay (NCI).
About 83,000 compounds went through this panel and 20% of them were active in at least one assay; those are over-represented in the sample as a whole.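 Assay: single dose, 48 h. Readout: percent growth (0 = no net growth; negative = cell death). Active: <10.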 Active and inactive are the calls of the source.

What follows are compounds tested on K-562 leukemia (assay: NCI-60 one-dose screen, 48 h (100 = growth as untreated, 0 = no growth, -100 = all killed)). Conditions: 10 µM.

Row | SMILES | growth
1 | COc1ccc(/C=C/C(=O)c2ccc(NC(=O)CN3C(=O)NC(C)(c4ccccc4)C3=O)cc2)cc1 (configuration not stated) | 60.2% (inactive)
2 | CC1(c2ccccc2)NC(=O)N(CC(=O)Nc2ccc(C(=O)/C=C/c3ccc(Br)cc3)cc2)C1=O (configuration not stated) | 14.5% (inactive)
3 | C=C[C@@]12CN3CC[C@]1(O)[C@@](C(=O)OC)(CO2)c1[nH]c2ccccc2c1C3 | 33.9% (inactive)
4 | COc1ccc(/C=C/C(=O)c2ccc(S(=O)(=O)NCCNc3nc(Nc4ccc(F)cc4)nc(N(C)C)n3)cc2)cc1 | 27.3% (inactive)
5 | O=c1oc2ccccc2cc1-c1csc(N=Nc2c(O)[nH]c3ccc(Br)cc23)n1 | 103% (inactive)
6 | O=C(CSc1nnc(-c2c[nH]c3ccccc23)n1-c1ccccc1)Nc1ccc(C(=O)/C=C/c2ccccc2Cl)cc1 | 55.9% (inactive)
7 | O=C(NO)c1ccc(-c2nc3ccc4[nH]ncc4c3c3c2CCCC3)cc1 | 10.1% (inactive)
8 | CS(=O)(=O)Nc1ccc(-c2ccc3c(c2)ncn3-c2ccc(NC(=O)Nc3ccc(Br)cc3)cc2)cc1 | 4.89% (active)
9 | COc1cc(-c2nc3cc(Cl)c(Cl)cc3[nH]2)ccc1OCc1nnc(-c2ccc(Br)cc2)o1 | 6.47% (active)
10 | COc1cc2c3c(n(CCCn4ccnc4)c(=O)c2cc1OC)-c1nc2c(cc1C3=O)OCO2 | 28.4% (inactive)
11 | Cc1ccc(/C=C/C(=O)c2ccc(NC(=O)CSc3nnc(-c4c[nH]c5ccccc45)n3-c3ccccc3)cc2)cc1 | 64.1% (inactive)
12 | O=C(CSc1nnc(-c2ccc3nc(-c4ccccc4)[nH]c3c2)o1)Nc1ccc(Br)cc1 | 18.4% (inactive)
13 | O=C(CNc1nc(-c2ccccc2)cs1)Nc1ccccc1 | 5.68% (active)
14 | O=C(/C=C/Nc1ccc(F)cc1F)c1ccc2c(c1)Nc1ccccc1S2 | 28.6% (inactive)
15 | COc1ccc(-c2cc(C(=O)N=Nc3c(O)[nH]c4ccc(F)cc34)c3ccccc3n2)cc1 | 25.2% (inactive)
16 | O=C(CSc1nnc(-c2ccc3nc(-c4ccccc4)[nH]c3c2)o1)Nc1ccc(Cl)cc1 | 16.7% (inactive)
17 | CCOc1ccc(Nc2nc3ccccc3nc2Nc2ccc(OCC)cc2)cc1 | 30.2% (inactive)
18 | Cc1ccc(C(=O)Nc2ccc(-n3c(C)nc4c(cnn4-c4ccccc4)c3=O)cc2)cc1 | 31.2% (inactive)
19 | COc1ccc(-c2cc(-c3cc(C(=O)c4ccccc4)n4ccc(C)cc34)nc(N)c2C#N)cc1 | 88.3% (inactive)
20 | O=c1[nH]c2ccc(Cl)cc2cc1CSc1ccc(Nc2nccc(-c3ccc(Cl)cc3)n2)cc1 | 59.3% (inactive)
21 | COc1ccc(-c2cc(C(=O)N=Nc3c(O)[nH]c4ccccc34)c3ccccc3n2)cc1 | 25.7% (inactive)
22 | COc1cc2c3c(n(CCCNCCO)c(=O)c2cc1OC)-c1nc2c(cc1C3=O)OCO2 | 10.7% (inactive)
23 | O=C(CSc1nnc(-c2c[nH]c3ccccc23)n1-c1ccccc1)Nc1ccc(C(=O)/C=C/c2ccc(Cl)cc2)cc1 | 59.4% (inactive)
24 | COc1cnc2c(c1)C(=O)c1c-2n(CCCNC(C)C)c(=O)c2cc(OC)c(OC)cc12 | 5.04% (active)
25 | COc1ccc(NC(=O)CSc2nnc(-c3ccc4nc(-c5ccc(Cl)cc5)[nH]c4c3)o2)cc1 | 14.7% (inactive)
26 | CN(CCO)c1oc(-c2ccccc2)nc1[P+](c1ccccc1)(c1ccccc1)c1ccccc1 | 9.88% (active)
27 | CN1CCc2c(sc3ncnc(N/N=C/c4ccc5ccccc5c4)c23)C1 | 13.9% (inactive)
